In the library only some 8% were active in any assay of this set; here they are far more common.
MCF10A rerep = A quantitative high throughput screen for small molecules that induce DNA re-replication in MCF 10a normal breast cells | MCF 10A DNA re-replication, Hoechst nuclear intensity, 48 h | Potency, µM (highest dose often 46.1 µM), most hits filed as activators | 2.9% of 350,000 active | AID 624296, 2012; also: nearly all actives have a fitted effect of over 50% in size
SW480 rerep = A quantitative high throughput screen for small molecules that induce DNA re-replication in SW480 colon adenocarcinoma cells; SW480 DNA re-replication, Hoechst DNA content imaging, 48 h; Potency, µM (top dose mostly 46.1 µM), actives largely listed as activators; 1.8% of 340,000 active; AID 624297, 2012; also: nearly all actives have a fitted effect of over 55% in size
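DNA re-replication was detected as more nuclei of elevated Hoechst intensity after 48 hr exposure to compound (23 nL pinned per well of 250 cells).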
HT1080 IDH1KD tx = qHTS for induction of synthetic lethality in tumor cells producing 2HG: qHTS for the HT-1080-IDH1KD cell line; HT-1080 IDH1 knockdown viability, ATP luminescence, 48 h; Potency, µM (top dose mostly 46.1 µM), usual class: cytotoxic; 2% of 360,000 active
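Using the IDH1-knockdown HT-1080 line run in the same batch and compound series as the NT line, viability after 48 h at 37 °C was determined by CellTiter-Glo luminescence and expressed as % activity.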
KB-V1 cytotox = qHTS assay for MDR1-selective chemotherapeutics: Primary screen using the drug-selected MDR subline cells KB-V1; KB-V1 MDR cells viability, CellTiter-Glo, 72 h; Potency, µM (doses to about 46.1 µM), hits mostly cytotoxic; 3.4% of 400,000 active; AID 1347076, 2019; also: nearly all actives have a fitted effect of over 60% in size
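Readout: CellTiter-Glo luminescence, 10 min after addition. Cells: KB-V1 MDR subline, 72 h at 37 degrees C with compound. Analysis: corrected, normalized data fitted to concentration-effect curves.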
HT1080NT lethal = qHTS for induction of synthetic lethality in tumor cells producing 2HG: qHTS for the HT-1080-NT fibrosarcoma cell line | HT-1080-NT fibrosarcoma viability, CellTiter-Glo ATP luminescence, 48 h | Potency, µM (titrated, usually from 46.1 µM), hits mostly cytotoxic | AID 686970, 2013 | 1.6% of 360,000 active;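 also: NT is the 2HG producing partner of a matched IDH1 knockdown line; nearly all actives have a fitted effect of over 55% in size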
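HT-1080-NT; 750 cells/well; 5% FBS RPMI; 48 h compound, 37 degrees C; CellTiter-Glo luminescence; curve fitting and curve-class assignment.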
KB-3-1 tox = qHTS assay for MDR1-selective chemotherapeutics: Primary screen using the parental adenocarcinoma cell KB-3-1. KB-3-1 viability, CellTiter-Glo ATP luminescence, 72 h. AID 1347075, 2019. Potency, µM (series often up to 46.1 µM), actives largely listed as cytotoxic. 1.4% of 400,000 active; also: nearly all actives have a fitted effect of over 60% in size
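Luminescent ATP read-out (CellTiter-Glo) measures survival of drug-naive KB-3-1 cells after 72 h compound exposure at 37 °C. Titration series was screened from lowest to highest concentration, with DMSO vehicle plates as background controls.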
Each line names hits and unclear results; the compound was inactive in the other large screens. Calls follow the shape of the dose curve; as a rule, active = well fitted curve in the direction sought with a large enough effect; inconclusive = small, poorly fitted or top-dose-only effect, or another doubt; inactive = no such curve, though single readings can be large; an effect the other way counts as inactive or inconclusive.

NC(=O)C1CCN(C(=O)COc2ccc(S(=O)(=O)NC3CCCC3)cc2)CC1	KB-V1 cytotox inconclusive, KB-3-1 tox inconclusive
COc1ccc(Nc2ncc(C(=O)Nc3cc(Cl)c(OC)cc3OC)c3ccccc23)cc1	none (no result: MCF10A rerep, SW480 rerep, HT1080 IDH1KD tx, HT1080NT lethal)
CC(C)C(=O)N(c1cc2sc(=O)oc2c2ccccc12)S(=O)(=O)c1cccs1	MCF10A rerep inconclusive, HT1080 IDH1KD tx inconclusive, KB-V1 cytotox inconclusive, HT1080NT lethal 11µM
CCc1noc(C)c1C(=O)N1CC(C)SC1=Nc1ccc(Cl)cc1 (stereo unspecified)	KB-V1 cytotox 16µM
CC(C)Cc1cc(C(=O)O)c2ccccc2n1	none
O=C(NCc1ccccc1)c1cccc(NC(=O)c2ccccc2)c1	HT1080 IDH1KD tx inconclusive, HT1080NT lethal inconclusive, KB-3-1 tox 23.1µM
O=C(NC1CCCCC1)C(c1ccncc1)N(Cc1ccc2c(c1)OCO2)C(=O)C(F)(F)F (stereo unspecified)	none
Cc1ccc(N(C(C)C(=O)N2CCOCC2)S(C)(=O)=O)cc1C (stereo unspecified)	SW480 rerep 23µM
Cc1onc(-c2c(F)cccc2Cl)c1C(=O)NC1CCCCCC1	MCF10A rerep inconclusive
CCCN(CCC)S(=O)(=O)c1ccc(C(=O)Nc2nnc(CSC)o2)cc1	MCF10A rerep inconclusive, HT1080 IDH1KD tx inconclusive, KB-V1 cytotox 7.3µM, HT1080NT lethal inconclusive, KB-3-1 tox 6.5µM
C=CCn1c(O)c(N=NC(=S)Nc2cccc(C)c2)c2ccccc21	SW480 rerep inconclusive, HT1080 IDH1KD tx inconclusive, KB-V1 cytotox 2.91µM, KB-3-1 tox inconclusive
CCn1nc(C(=O)OCC(=O)c2ccc(F)cc2)c2ccccc2c1=O	none
COc1ccc(-c2csc(NC(=O)COC(=O)c3ccco3)n2)cc1	none
CCOc1ccccc1OCC(=O)Nc1ccc(S(=O)(=O)Nc2nc(C)cc(C)n2)cc1	KB-V1 cytotox 18µM
O=C(Cc1cccs1)Nc1nc(-c2ccc(F)cc2F)cs1	MCF10A rerep inconclusive, SW480 rerep inconclusive, HT1080 IDH1KD tx inconclusive, KB-V1 cytotox inconclusive, KB-3-1 tox 23µM
Cc1ccc(-c2nc(NCCN3CCOCC3)c3ccccc3n2)cc1	HT1080 IDH1KD tx inconclusive, HT1080NT lethal inconclusive
Cc1cnc(C=NNC(N)=S)c2cccc(N)c12	SW480 rerep inconclusive, HT1080 IDH1KD tx inconclusive, KB-V1 cytotox 7.3µM
Cc1ccc(C2C3=C(NCCN=C3c3ccccc3)C(=O)N2c2ccccc2)cc1 (stereo unspecified)	SW480 rerep inconclusive, HT1080 IDH1KD tx inconclusive, HT1080NT lethal 11µM
CC(C)Nc1nc(-c2cccnc2)nc(-c2ccc(Cl)cc2)c1C#N	MCF10A rerep 23µM
Cc1ccc(C(=O)NNC(=O)c2ccco2)cc1	SW480 rerep inconclusive
CC(C)N(C(=O)[C@H]1C[C@H](CC(=O)NCCCN(C)C)C(=O)N2CCc3c([nH]c4cc(-c5ccco5)ccc34)[C@]12C)C(C)C	MCF10A rerep inconclusive, SW480 rerep inconclusive, HT1080 IDH1KD tx inconclusive, HT1080NT lethal inconclusive
CCc1nnc(N/N=C/c2cccs2)n1N	MCF10A rerep inconclusive, SW480 rerep 23µM
O=C(Nc1cccc(-c2nnc(-c3ccccc3)o2)c1)c1ccc(Br)o1	SW480 rerep inconclusive, HT1080 IDH1KD tx inconclusive, KB-V1 cytotox 21µM
Cc1nc(Nc2ccncc2)c2oc3ccccc3c2n1	MCF10A rerep inconclusive, SW480 rerep inconclusive, HT1080 IDH1KD tx 13µM, KB-3-1 tox inconclusive
O=C(Nc1ccon1)c1ccc(Cl)c(S(=O)(=O)N2CCCCC2)c1	KB-V1 cytotox inconclusive
CC(C)(C)c1ccc(SC2=C[C@@]3(O)CC[C@@H](O)[C@@](Sc4ccc(C(C)(C)C)cc4)(C2=O)[C@H]3O)cc1	HT1080 IDH1KD tx 14.6µM, KB-V1 cytotox 13µM, HT1080NT lethal 16.4µM, KB-3-1 tox inconclusive (no result: MCF10A rerep, SW480 rerep)
N#CCC(=O)NCCCc1ccccc1	none
Cc1nn(-c2ccccc2)c2nc(=O)n(-c3ccccc3)cc12	HT1080 IDH1KD tx inconclusive
CCOC(=O)C1(CCCc2ccccc2)CCN(Cc2cnc(C)s2)CC1	MCF10A rerep inconclusive, HT1080 IDH1KD tx inconclusive, KB-V1 cytotox inconclusive, HT1080NT lethal 18µM

Bioassay records deposited in PubChem BioAssay by National Center for Advancing Translational Sciences (NCATS).
